Drawing on PubChem BioAssay AID1016 (Sanford-Burnham Center for Chemical Genomics, 2008), this text covers activation factor for five molecules.

Each structure is given as a SMILES string. Out of some 200,000 compounds screened, about 330 (0.17%) were called active. The entries come from a sample that favours actives as a whole. Unmarked numbers belong to inactive results.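 Rule for the calls: active = activation factor of 2 or more at 20 µM, a signal rise over negative controls twice the positive control's; inactive = the rest.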

The subject of the experiment is alkaline phosphatase, intestinal [Bos taurus]. Kind of experiment: bovine intestinal alkaline phosphatase activators, primary screen, biochemical, bovine IAP, CDP-star luminescence (AID 1016). Conditions: purified bovine IAP, 30 min, at 20 µM, active compounds read high.
With `Cc1cc(C)cc(NC(=S)NC2CC3CCCC(C2)N3Cc2cccs2)c1` (stereo not given), the activation factor is 3 (active).

For `CN(C)CC1CCCCC1OC(=O)c1ccc(Cl)c(Cl)c1` (stereo not given), the activation factor was 1.

As to `COP(=O)(OC)C(NC(=O)c1ccc(C)cc1)C(Cl)(Cl)Cl` (stereo not given), the activation factor is 0.8.

With `CCOC(=O)C1SC2(C(F)(F)C(F)F)CC1(O)c1c(c(OC)c3occc3c1OC)O2` (stereo not given), the activation factor was 0.9.

On to `CN(C)C(=O)Oc1ccc(OCc2cccc[n+]2C)cc1`, for which the activation factor is 1.
